The campaign covered roughly 96,000 compounds. About 1,400 (1.5%) were called active. The sample holds actives, similar compounds and a random draw of the others, so the mix is not that of the screen. A number with no mark means an inactive call.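 How the source made its calls: active means activation factor of 2 or more for CYP2C9 at a 5 µM dose; inactive means the rest.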

In the test the target is Cytochrome P450 2C9 (Homo sapiens) (UniProt P11712). As to the kind of experiment: enhancers of cytochrome P450 2C9 turnover – biochemical, luminescence, primary screen (AID 1024).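 Further: 0 = sulfaphenazole-blocked wells and 1 = vehicle-only wells.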 The conditions noted are these: recombinant CYP2C9, luciferin-H conversion, at 5 µM, active compounds read high, factor 1 = untreated enzyme, 0 = blocked.
Chain of Cytochrome P450 2C9 (Homo sapiens) (P11712 whole entry, looked up): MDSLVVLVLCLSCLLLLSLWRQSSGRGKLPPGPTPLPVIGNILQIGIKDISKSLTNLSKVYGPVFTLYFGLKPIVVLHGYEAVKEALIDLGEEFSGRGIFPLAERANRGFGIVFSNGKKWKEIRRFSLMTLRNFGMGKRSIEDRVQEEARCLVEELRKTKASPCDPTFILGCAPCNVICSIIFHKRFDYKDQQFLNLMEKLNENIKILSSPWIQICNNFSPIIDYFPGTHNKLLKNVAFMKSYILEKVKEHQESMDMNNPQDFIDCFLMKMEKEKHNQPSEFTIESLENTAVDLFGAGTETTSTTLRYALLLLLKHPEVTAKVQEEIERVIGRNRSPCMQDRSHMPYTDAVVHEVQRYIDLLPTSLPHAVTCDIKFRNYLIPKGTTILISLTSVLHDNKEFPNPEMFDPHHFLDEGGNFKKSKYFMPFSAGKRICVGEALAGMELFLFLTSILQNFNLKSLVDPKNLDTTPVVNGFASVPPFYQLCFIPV
In the case of `COc1ccccc1C(=O)Nc1ccc(NC(=O)c2ccco2)c(C)c1`, the activation factor is 2.8 (active).

Turning to `O=C(Nc1ccc2sc3ccccc3c(=O)c2c1)c1ccccc1Cl`, the activation factor was 1.1.

As to `CCOC(=O)N1CCN(C(=O)c2cc3c(ccc4ccccc43)oc2=O)CC1`, the activation factor is 0.5.

In the case of `CC(C)C(=O)Nc1cccc(C(=O)Nc2ccc3c(c2)OCO3)c1`, the activation factor is 0.4.

As to `CCOc1ccccc1NC(=O)CCc1ccc(C)o1`, the activation factor is 2.8 (active).

`COC(=O)c1ccccc1NC(=O)Cn1nc(C(F)(F)F)c2c1CCC2`: the activation factor is 0.8.

Regarding `COc1cccc(C(=O)Nc2ccc(NC(=O)c3ccco3)cn2)c1`, the activation factor was 0.8.

Turning to `CCOC(=O)C1CN(S(=O)(=O)c2ccc(F)cc2)C1`, the activation factor is 0.9.

For the compound `O=C(NCc1ccccn1)c1cc(-c2ccccc2Cl)on1`, the activation factor was 2.6 (active).

Regarding `CC1(C)CC(=O)C2=C(C1)N=C1SCCC(=O)N1C2c1ccc(C(F)(F)F)cc1` (stereo not given), the activation factor is 1.2.

Turning to `COC(=O)c1c(C)c(C)nc(N)c1C#N`, the activation factor is 1.1.

Regarding `O=C(Cn1nc(C(F)(F)F)c2c1CCC2)NCc1ccc(F)cc1`, the activation factor was 3.2 (active).

Turning to `CN1C2CCC1/C(=C\c1ccccc1Cl)C(=O)/C2=C\c1ccccc1Cl`, the activation factor is 1.8.

In the case of `O=C(CN1CCOCC1)Nc1cc(Cl)ccc1Cl`, the activation factor is 2.4 (active).

As for `O=S(=O)(NCC1CCCO1)c1ccc2ccccc2c1` (stereo not given), the activation factor was 3 (active).

On to `Cc1cc(C(=O)CSc2nc(N)cc(=O)[nH]2)c(C)n1CCc1ccc(Cl)cc1`, for which the activation factor was 0.9.

As for `CC1CC(C)CN(C/C=C/c2ccccc2[N+](=O)[O-])C1` (stereo not given), the activation factor was 0.9.

Regarding `Clc1ccc(Cl)c(Oc2ccc(Oc3nc(Cl)ccc3Cl)cc2)n1`, the activation factor is 2 (active).

For the compound `Cc1ccc(S(=O)(=O)NCC(=O)OCC(=O)N2CCc3ccccc32)cc1`, the activation factor was 1.3.

For `CCN(CC)c1ccc(/C=N/Nc2nc(C)cc(=O)[nH]2)cc1`, the activation factor is 1.2.

As for `O=C(CC1OC(=O)c2ccccc21)NC1CCCCC1` (stereo not given), the activation factor was 2 (active).

For the compound `COc1ccccc1-c1nnc(SCC(=O)N2CC(C)CC(C)C2)o1` (stereo not given), the activation factor is 3.9 (active).

For the compound `COc1ccc(Cl)cc1S(=O)(=O)Nc1cccc(C(=O)O)c1`, the activation factor was 0.9.

Consider `CNS(=O)(=O)c1cnccc1N1CCN(c2cccc(C)c2)CC1`, for which the activation factor was 0.4.

Consider `COc1ccc(CNC(=O)C2CCC(CNc3c(N4CCOCC4)c(=O)c3=O)CC2)cc1` (stereo not given), for which the activation factor is 1.1.

Consider `Cc1ccc(OC(=O)c2ccccc2C(=O)OCC(F)(F)C(F)F)cc1`, for which the activation factor is 0.2.

On to `COc1ccc(C)cc1N(C)C(=O)c1coc(=O)c2ccccc12`, for which the activation factor was 0.7.

As for `Nc1ccc(Oc2ccc(Cl)cc2)cc1`, the activation factor is 0.8.

For the compound `COc1cc(C2C(C(=O)OCCC#N)=C(C)NC3=C2S(=O)(=O)c2ccccc23)cc(OC)c1OC` (stereo not given), the activation factor is 0.5.

On to `O=C(N/N=C/c1ccsc1)c1cc(O)cc(O)c1`, for which the activation factor is 0.9.

As to `COCc1cc(C)nc2sc3c(=O)n(-c4cccc5ccccc45)nnc3c12`, the activation factor was 0.7.

Turning to `CCN(Cc1ccccc1)C(=O)CSc1nc(C)cc2c1C(=O)OC2`, the activation factor is 2.3 (active).

Take `CCCCNCc1ccc(SC)cc1`: the activation factor is 1.

For `O=C1c2cccnc2C(=O)N1Cc1cccs1`, the activation factor is 0.9.

As for `COC(=O)c1sccc1NC(=O)c1csc2c1CCCC2`, the activation factor is 0.9.

Regarding `COc1ccc(C(=O)N2CCc3cc(OC)c(OC)cc3C2c2cccc([N+](=O)[O-])c2)cc1` (stereo not given), the activation factor is 0.4.

As for `Cc1ccc(-c2nn(-c3ccccc3)cc2/C=N/NC(=O)c2ccc3c(c2)OCO3)cc1`, the activation factor is 0.2.

Turning to `CCCOc1ccccc1C(=O)NCCCC(=O)O`, the activation factor is 1.1.

As for `Cc1c(CCO)c(=O)[nH]n1C(=O)c1c(F)cccc1F`, the activation factor is 1.

Take `CCOc1ccc(S(=O)(=O)Nc2ccc(S(=O)(=O)Nc3cc(OC)ccc3OC)cc2)cc1`: the activation factor was 0.2.

For the compound `O=C(c1ccc2c(c1)OCCO2)C1CCN(S(=O)(=O)c2cccc(F)c2)CC1`, the activation factor was 1.2.

As to `Cc1csc(=NC(=O)c2ccccc2)n1CCO`, the activation factor is 0.7.

Turning to `COc1ccc(C2SCCN2S(=O)(=O)c2ccccc2)cc1OC` (stereo not given), the activation factor was 2.1 (active).

As to `O=S(=O)(c1cccs1)N1CCc2ccccc2C1`, the activation factor was 3.1 (active).

In the case of `COc1ccc(-c2noc(-c3cccc(OC)c3OC)n2)cc1OC`, the activation factor is 2 (active).

`O=C(NCc1ccccn1)c1cc2ccccc2oc1=O`: the activation factor is 1.3.

Consider `COc1ccc(NCc2nnc(SCc3ccccc3)n2-c2ccc(OC)cc2)cc1`, for which the activation factor is 0.4.

On to `O=C(CCCCn1c(=O)[nH]c2ccccc2c1=O)NCc1ccc2c(c1)OCO2`, for which the activation factor is 0.3.

Take `CCN1CCN(c2ccc([N+](=O)[O-])cc2C(=O)c2ccc(Cl)cc2)CC1`: the activation factor is 1.6.

For `O=C1c2ccccc2C(=O)N1CCCc1nc(-c2ccccc2)no1`, the activation factor was 0.8.

With `CCOC(=O)N1CCN(CC(=O)c2c(C)[nH]c3ccccc23)CC1`, the activation factor was 1.6.

For `CCOC(=O)c1sc2nc(SC)nc(-c3ccccc3)c2c1N`, the activation factor was 0.9.

In the case of `CCOC(=O)Nc1ccc(S(=O)(=O)N(C)C(C)C)cc1`, the activation factor was 0.7.

As for `CCCn1c(C(Cc2ccccc2)NC(=O)COC)nc2ccccc21` (stereo not given), the activation factor is 0.3.

Consider `Cn1cc(CCC(=O)NCc2ccc3c(c2)OCO3)c2ccccc21`, for which the activation factor was 2.2 (active).

In the case of `O=C(Cc1ccc(F)cc1)NC1CCCC1`, the activation factor was 1.4.

On to `C=CCn1c(COc2cccc3cccnc23)nnc1SCC(=O)OC`, for which the activation factor is 4.1 (active).

As to `Cc1cccc(C)c1NC(=O)CCS(=O)(=O)c1cccc2nsnc12`, the activation factor is 1.

For the compound `Cc1nnsc1S(=O)(=O)Cc1ccccc1Cl`, the activation factor is 1.

As for `COc1ccc(NC(=O)Nc2ccc3nsnc3c2)cc1`, the activation factor was 0.8.

With `O=C(CNS(=O)(=O)c1cccc(C(F)(F)F)c1)Nc1ccccc1F`, the activation factor is 1.2.

On to `COc1cc(/C=N\NC(=O)CNC(=O)c2cccc([N+](=O)[O-])c2)ccc1O`, for which the activation factor is 1.1.

Turning to `COc1ccc(Cl)cc1C(=O)NCc1cn(C)nc1C`, the activation factor was 1.

Regarding `O=C(Oc1ccccc1)Oc1ccc2c(c1)oc(=O)c1ccccc12`, the activation factor was 1.6.

For the compound `CNC(=O)c1csc(-c2ccccc2)n1`, the activation factor was 0.9.

As for `Cc1ccc(N2CCN(/N=C/c3cccs3)CC2)cc1`, the activation factor was 1.1.

Consider `COc1ccc(NC(=O)C2CCCN(S(=O)(=O)c3cccc4cccnc34)C2)cc1OC` (stereo not given), for which the activation factor is 1.2.

For the compound `COc1ccc(S(=O)(=O)Nc2ccc(F)cc2)c(C)c1C`, the activation factor was 0.3.

For the compound `Cc1ccc(NC(=S)NC2CCCC2)cc1`, the activation factor was 0.7.

On to `COC(=O)C(C)N(C#N)c1nc(C)nc(C)n1` (stereo not given), for which the activation factor was 2.4 (active).

Turning to `CCn1cc(C(=O)N/N=C(/C)c2ccc(F)cc2)c(=O)c2cc(F)c(N3CCCC3)cc21`, the activation factor is 0.9.

`COc1cc(-c2nc(-c3ccncc3)no2)cc(OC)c1OC`: the activation factor was 0.2.

Regarding `Cc1n[nH]c(=S)n1/N=C/c1ccc(Br)o1`, the activation factor is 1.

Consider `Cn1nc([N+](=O)[O-])nc1Sc1ccc(C(C)(C)C)cc1`, for which the activation factor is 0.9.

In the case of `O=C(c1cc(-c2ccc(O)cc2)on1)N1CCCc2ccccc21`, the activation factor was 0.4.

In the case of `Cc1nc(C)c(C(=O)Nc2cccc(C)c2C)o1`, the activation factor was 1.

`O=S(=O)(c1cccs1)N1CCN(Cc2ccccc2)CC1`: the activation factor was 0.3.

With `O=C(Nc1ccc(Br)cc1)c1cccc(NC(=O)C2C3CC4OC(=O)C2C4C3)c1` (stereo not given), the activation factor is 0.3.

On to `Cc1ccc(CNC(=O)c2ccccc2CCc2ccccc2)cc1`, for which the activation factor is 0.7.

For `CCOC(=O)C1(S(=O)(=O)c2ccc(Cl)cc2)CCN(Cc2ccccc2)CC1`, the activation factor is 0.8.

As to `COc1ccc(/C=C(\NC(=O)c2ccc(OC)c(OC)c2)C(=O)NCCc2c[nH]c3ccccc23)cc1`, the activation factor was 0.6.

Regarding `O=C(CCCN1C(=O)c2cccc3cccc(c23)C1=O)N1CCN(Cc2ccc3c(c2)OCO3)CC1`, the activation factor is 2.4 (active).

For the compound `COc1ccccc1NC(=O)c1ccc(C)s1`, the activation factor is 3.5 (active).

Take `COc1ccc(CCNC(=O)COC(=O)c2ccc[nH]c2=O)cc1`: the activation factor is 0.8.

Turning to `CCOc1cc(N2CCOCC2)c(OCC)cc1NC(=O)COc1cccc2cccnc12`, the activation factor was 1.

In the case of `O=C(NCCc1ccccn1)c1cc(C(=O)C2CCCCC2)c[nH]1`, the activation factor is 0.9.

Regarding `CCOc1ccc(C(=O)Nc2cc(OC)ccc2OC)cc1`, the activation factor is 2.1 (active).

With `COc1ccc(NC(=O)C2CCCN(S(=O)(=O)c3cccc4cccnc34)C2)cc1` (stereo not given), the activation factor was 1.5.

`CO/N=C/c1ccc(N2CCN(C(=O)c3cccc(Cl)c3)CC2)c([N+](=O)[O-])c1`: the activation factor was 0.9.

As for `O=C(CSc1nc(C2CC2)nc2ccccc12)Nc1ccc2c(c1)OCCO2`, the activation factor is 0.6.

On to `Cc1ccsc1/C=C1\SC(N2CCOCC2)=NC1=O`, for which the activation factor was 1.2.

Regarding `C=CCNC(=O)c1cc(-c2ccccc2O)on1`, the activation factor was 1.5.

For the compound `Cc1ccc2nc(/C(C#N)=C\c3ccc(OC(=O)c4cccs4)cc3)[nH]c2c1`, the activation factor was 0.2.

As for `COc1ccc(S(=O)(=O)N2CCCC(C(=O)N3CCN(C)CC3)C2)cc1C` (stereo not given), the activation factor is 1.2.

For `O=C1Nc2c(Br)cc(Br)cc2C1(O)N1CCOCC1` (stereo not given), the activation factor was 3 (active).

Regarding `CCN(c1ccccc1)S(=O)(=O)c1cccc(C(=O)O)c1`, the activation factor is 0.7.

Take `CC(C)(C)NS(=O)(=O)CC12CCC(CC1=O)C2(C)C` (stereo not given): the activation factor is 0.8.

With `Cc1nn(-c2ccccn2)c2c1C(c1ccncc1)C1=C(CC(C)(C)CC1=O)N2` (stereo not given), the activation factor was 0.2.

With `O=C(CN1CCN(S(=O)(=O)c2ccc(Cl)s2)CC1)NCc1ccc(Cl)cc1`, the activation factor was 0.4.

For `COc1cc(C(=S)N2CCOCC2)cc(OC)c1OC(=O)c1cc([N+](=O)[O-])c(C)c([N+](=O)[O-])c1`, the activation factor is 0.9.

For `O=c1c([N+](=O)[O-])cc(C(F)(F)F)cn1Cc1cccc(Cl)c1`, the activation factor was 0.8.

Regarding `C=CCOC(=O)C1=C(C)NC(C)=C(C(=O)OCC=C)C1c1cccs1`, the activation factor is 0.

In the case of `C=CCn1c(COc2ccccc2F)nnc1SCC(=O)N1CC(=O)Nc2ccccc21`, the activation factor is 0.9.

On to `CC(NC(=O)c1cc(-c2ccccc2)on1)c1ccccc1` (stereo not given), for which the activation factor is 1.2.

Regarding `CCC(C)NC(=O)c1c(N)n(/N=C/c2cccs2)c2nc3ccccc3nc12` (stereo not given), the activation factor was 0.8.
